Data from PubChem BioAssay (NCI).
Compounds without any hit were thinned out: in the full panel of roughly 83,000, 20% have a hit.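 Growth was measured after 48 h exposure to one concentration of compound in 96-well plates. Values under 10 count as active.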 Values without a mark were called inactive. Active and inactive are the calls of the source.

These molecules were tested on OVCAR-8 ovarian (assay: NCI-60 one-dose screen, 48 h (100 = growth as untreated, 0 = no growth, -100 = all killed)). Conditions: 10 µM unless noted.
`NC(=O)N1CCOCC1` gave a growth of 103%. `N#Cc1ccc(OC(=O)Nc2c(Cl)cc(Cl)cc2Cl)cc1` showed a growth of 105%. Work on `CCOC(=O)/C(C)=C\c1ccc(OC)c(OC)c1` yielded a growth of 101%. `O=S(Cc1ccccc1)/C(=C/NC(=S)Nc1ccccc1)c1ccccc1` (configuration not stated) was tested, and the growth was 107%. For `C/C(=N\O)c1ccccn1`, the growth was 97.7%. `CC(C)NC(=O)OCc1c(COC(=O)NC(C)C)c(-c2ccc(Cl)cc2)n2c1CCC2` gave a growth of 63.3%. `CC(=O)NNC(=S)/N=C\C(C(=O)c1ccccc1)=C(/O)c1ccccc1` gave a growth of 102%. `C=CCS(C)(=O)=O` showed a growth of 95.4%. Molecule `O=C(NCc1ccccc1)c1cccc([N+](=O)[O-])c1` has a growth of 97.2%. With `c1ccc(-c2ccc3ccccc3c2)cc1` the growth was 97.1%. With `Cc1ccccc1NC(=O)Oc1ccc(Cl)cc1C(=O)c1ccccc1` the growth was 91.4%. Molecule `CCC(C)c1c(N)n(S(=O)(=O)c2ccc(C)cc2)oc1=O` (configuration not stated) has a growth of 96.6%. `O=Cc1c(O)c2ccccc2[nH]c1=O` gave a growth of 95.1%. In the case of `COC(=O)c1ccccc1C(=O)c1c(C)cc(C)cc1C`, the growth is reported as 101%. With `N=C(N)c1nn(C2OC(CO)C(O)C2O)c2nc[nH]c(=O)c12` (configuration not stated) the growth was 7.8% (active). With `COc1cccc(C(=O)O)c1OC` the growth was 101%. For `O=C(O)c1cc(I)ccc1O`, the growth was 109%. For `CC(=O)NNC(=S)N/C=C/c1c(C)ccc([N+](=O)[O-])c1[N+](=O)[O-]`, the growth was 102%. For `NNc1ncnc2c1ncn2C1OC(CO)C(O)C1O` (configuration not stated), the growth was 25.6%. `C=CCNC(=S)N/C=C(/C(=O)c1ccccc1)c1ccccc1` was tested, and the growth was 117%. Molecule `Cc1ccc(C2CCCCC2)cc1Br` has a growth of 98.4%. Work on `OCCc1ccc(Cl)cc1` yielded a growth of 98.7%. With `C/C(O)=C(/C=N/C(=S)Nc1ccccc1)C(=O)Nc1ccccc1C` the growth was 96.3%. Work on `CC1(C)OC(=O)CC1=O` yielded a growth of 97.4%. With `CN(C)CCOC(=O)Nc1ccc(Cc2ccc(NC(=O)OCCN(C)C)cc2)cc1` the growth was 98.2% [100 µM]. `O=c1nc(Nc2cccc(Cl)c2)oc2cc(Cl)oc(=O)c12` gave a growth of 62.9%. For `OCCNc1ccccc1`, the growth was 102%. Work on `O=C(Oc1ccccc1Cl)c1ccc(Cl)cc1Cl` yielded a growth of 101%. For `COc1cc(OC)c2cc(C(=O)c3ccc(C#N)cc3)c(=O)oc2c1`, the growth was 97.1%. In the case of `CC(C)C1CCC(C)C(O)C1` (configuration not stated), the growth is reported as 99.1%. `O=C(NC1CCCCC1)c1ccc(Cl)cc1` gave a growth of 105%. `O=C1C=Cc2ccccc2/C1=C/c1[nH]c(=O)[nH]c1O` was tested, and the growth was 45.4%. Work on `NC(CO)(CO)c1ccccc1` yielded a growth of 103%. With `Nc1cc(N)ncn1` the growth was 116%. `S=C(Sc1ccc(Cl)cc1)Sc1ccc(Cl)cc1` gave a growth of 22.1%. `CCOc1ccc(C(=O)O)cc1` gave a growth of 106%. In the case of `COc1cccc(C(=O)NNC(=O)c2cccc3ccccc23)c1`, the growth is reported as 105%.
